# Data from PubChem BioAssay AID1259421 (Broad Institute, 2018).
# Where “and” joins values, the source holds several entries; their conditions need not be identical. Equal values may be shown once. The whole screen tested about 6,400 compounds, of which about 610 (9.5%) were called active. Cut-off read from the data, not from the text of the source: active = activity change below about -70%; inconclusive = no clear call, values can overlap the other calls; inactive = above that. The full list was thinned out, with actives kept by preference. Some compounds were tested as several samples or in several runs, with calls that do not always agree.
# Assay: T. gondii ME49Luc in HeLa cells, luciferase assay, 72 h, no IFN-y (AID 1259421)
# Settings: stronger effect = lower value, concentration not given here
row,SMILES,"activity change, negative = inhibition"
1,Nc1nc(=O)n([C@@H]2O[C@H](CO)[C@@H](O)[C@@H]2F)cc1I,9.84% (inactive)
2,CCCCCCCCCCCCCCCCCCCCCC(=O)Nc1ccn([C@@H]2O[C@H](CO)[C@@H](O)[C@@H]2O)c(=O)n1,8.14% (inactive)
3,Clc1ccc(CCCOCCCN2CCCCC2)cc1,2.37% (inactive)
4,CCCCCCCCCCCCCCCCn1cc[n+](Cc2ccccc2)c1C,-85.6% (active)
5,CC(=O)Nc1nnc(S(N)(=O)=O)s1,18.1% (inactive) and 14.1% (inactive)
6,CCN(CC)CCCCC1CCN(CC(=O)N2c3ccccc3C(=O)Nc3cccnc32)CC1,11.7% (inactive) and 11.5% (inactive)
7,C#C[C@]1(O)CC[C@H]2[C@@H]3CCC4=CC(=O)CC[C@@H]4[C@H]3CC[C@@]21C,-67.2% (inactive)
8,Cc1cc(Cl)ccc1OCCCC(=O)NO,-90% (active)
9,O=C(O)c1ccc2nc(-c3cc(Cl)cc(Cl)c3)oc2c1,84.3% (inactive)
10,N[C@@H](CSCC(=O)O)C(=O)O,14.1% (inactive)
11,CC(C)(C)NC(=O)N[C@H](C(=O)N1C[C@H]2[C@@H]([C@H]1C(=O)NC(CC1CCC1)C(=O)C(N)=O)C2(C)C)C(C)(C)C (stereo not given in full),0.503% (inactive)
12,CC#CCOC(=O)c1c(C)nc2sc3c(c2c1N)CCC(O)C3 (stereo not given),49.7% (inactive) and 66.7% (inactive)
13,CC(C)(C)/[N+]([O-])=C/c1ccc(S(=O)(=O)O)cc1S(=O)(=O)O,8.6% (inactive)
14,FC(F)(F)c1cc(CO[C@H]2CCCN[C@H]2c2ccccc2)cc(C(F)(F)F)c1,-9.54% (inactive) and -89.9% (active)
15,CCCCCCCC(=O)O,9.6% (inactive) and 5.48% (inactive)
16,COc1ccc(C(=O)NCc2ccc(OCCN(C)C)cc2)cc1OC,-2.71% (inactive)
17,NC(=S)N/N=C/c1ccncc1,6.58% (inactive)
18,COc1c(O)cc2c(c1O)[C@H]1O[C@H](CO)[C@@H](O)[C@H](O)[C@@H]1OC2=O,-5.41% (inactive)
19,OCC1OC2OC3C(CO)OC(OC4C(CO)OC(OC5C(CO)OC(OC6C(CO)OC(OC7C(CO)OC(OC8C(CO)OC(OC1C(O)C2O)C(O)C8O)C(O)C7O)C(O)C6O)C(O)C5O)C(O)C4O)C(O)C3O (stereo not given),1.48% (inactive)
20,Cn1cc(-c2[nH]c3cc(NC(=O)[C@H](N)C4CCCCC4)cc4c3c2C=NNC4=O)cn1,-91.8% (active) and -59.2% (inactive)
